# Assay results published in PubChem BioAssay (Tox21).
# Inconclusive results are not listed. Calls of active or inactive are those of the source. Calls follow the shape of the full dose curve.
# Test system: thyroid hormone receptor (rat, GH3 cells)
# Experiment: qHTS assay to identify small molecule agonists of the thyroid receptor (TR) signaling pathway (AID 743066)
# Settings: GH3.TRE-Luc cells, TR agonist luciferase, 24 h; series mostly up to 83.9 µM; activation: at the top concentration
# % is scaled to controls: 0 for no effect and ±100 for the full control effect.
Structure (SMILES),activation,Potency
CCCCCCCCCOC(=O)c1ccc(O)cc1,-9.01% (inactive),–
OCc1c[nH]c2ccccc12,-10.9% (inactive),–
CCCCCCCCCCCCCCCC(=O)OC[C@H](O)[C@H]1OC(=O)C(O)=C1O,–,inactive
Oc1ccc(N=Nc2ccccc2)cc1,-8.55% [at 95.2 µM] (inactive),–
CSc1ccc(/C=C2/C(C)=C(CC(=O)O)c3cc(F)ccc32)cc1,-8.92% (inactive),–
CC(C)OC(=O)c1cc2c(OCC(O)CNC(C)(C)C)cccc2[nH]1 (configuration not stated),-6.49% (inactive),–
CCCCN(CCCC)c1ccc(C(=O)c2ccccc2C(=O)O)c(O)c1,-9.28% [at 95.2 µM] (inactive),–
CCCC(c1cc(C(C)(C)C)c(O)cc1C)c1cc(C(C)(C)C)c(O)cc1C,-8.72% [at 95.2 µM] (inactive),–
N=C1N=C(N)c2ccccc21,2.97% (inactive),–
Cc1nc(-c2ccc3c(c2)CCN(CCC2CCC(NC(=O)/C=C/c4ccc(F)cc4)CC2)CC3)no1 (configuration not stated),-2.51% [at 39.4 µM] (inactive),–
CN(C)c1ccc(C2(c3ccc(N(C)C)cc3)OC(=O)c3cc(N(C)C)ccc32)cc1,-2.66% (inactive),–
CCCCCCCCCCCC[N+](C)(C)CCCCCCCCCCCC,-8.19% (inactive),–
Oc1ccc2cc(SSc3ccc4cc(O)ccc4c3)ccc2c1,–,inactive
CCCCC(CC)COP(=O)(O)OCC(CC)CCCC (configuration not stated),–,inactive
Cc1ccc(O)c(C(C)(C)C)c1,–,inactive
CCCCCOC(=O)CCCC,0.166% (inactive),–
Clc1ccc2n[nH]nc2c1,0.29% (inactive),–
CCCCCCCCn1sc(Cl)c(Cl)c1=O,-6.82% (inactive),–
CCCCCCCCS(=O)C(C)Cc1ccc2c(c1)OCO2 (configuration not stated),-9.1% [at 95.2 µM] (inactive),–
NNc1nc(-c2ccc([N+](=O)[O-])cc2)cs1,-7.13% (inactive),–
C/C=C1/C(=O)C[C@H]2[C@@H]3CCC4=CC(=O)CC[C@]4(C)[C@H]3CC[C@]12C,-0.876% (inactive),–
CCCCC(CC)COC(=O)c1ccccc1C(=O)O (configuration not stated),-7.46% [at 95.2 µM] (inactive),–
